In PubChem BioAssay (NCATS):
Records with an inconclusive call do not appear. Unmarked numbers belong to inactive results. Active and inactive are the calls of the source. The call rests on the fitted dose curve; in most records, active means well fitted inhibition curve with a large enough effect; inconclusive means small, poorly fitted or top-dose-only effect; inactive means flat fitted curve, though single readings scatter.

Each compound was assayed on Zika virus NS2B-NS3 protease (assay: Primary screen GU AMC qHTS for Zika virus inhibitors (AID 1347154; further: nearly all actives have a fitted effect of over 70% in size;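 on activity change, negative = inhibition: 0% = no-inhibitor control and -100% = no-enzyme control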)). Settings: Zika NS2B-NS3 unlinked protease, AMC fluorogenic substrate; series mostly up to 54.1 µM; activity change, negative = inhibition: at the top concentration.
Method in brief: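 Unlinked Zika NS2B hydrophilic domain–NS3 protease complex at 25 nM in 10 mM Tris-HCl pH 8.0, 0.01% Tween 20, with an AMC peptide substrate. Fluorescence change (340/450 nm) over 15 min at room temperature, normalized to controls, fitted to 4-parameter Hill.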
Potency means the concentration at half of the fitted maximal effect.

SMILES	activity change, negative = inhibition	Potency
C[C@@H]1COC(Nc2ccc3ncnc(Nc4ccc(OCc5nccs5)c(Cl)c4)c3c2)=N1	22.2%	–
Cn1c2cc(S(C)=O)sc2c2cnn(Cc3cccc(N)c3)c(=O)c21 (stereo not drawn)	-7.94%	–
Clc1cccc(-c2nnnn2Cc2cccnc2)c1Cl	-1.68%	–
Nc1ccn([C@@H]2CS[C@H](CO)O2)c(=O)n1	-0.0353% [at 104 µM]	–
c1nc2nc(Nc3ccc(N4CCOCC4)cc3)nc(NC3CCCCC3)c2[nH]1	-11.2%	–
O=C(O)CO.[NH2-].[NH2-].[Pt+2]	13.1%	–
O=C(NCCCNc1nc(Nc2cccc(NC(=O)N3CCCC3)c2)ncc1I)c1cccs1	-10.1%	–
O=C(O)CCCc1c[nH]c2ccccc12	-0.579%	–
CCC[C@H](NC(=O)C(C#N)=Cc1cccc(Br)n1)c1ccccc1	1.62%	–
CC1(O)CC(c2nc(-c3ccc4ccc(-c5ccccc5)nc4c3)c3c(N)nccn23)C1 (stereo not drawn)	0.872%	–
Nc1ccc(C(=O)c2cc3c(ccc4ccccc43)[nH]2)cc1	-21.4%	–
COc1ccc2c(OCc3nnc4ccc(-c5ccccc5)nn34)ccnc2c1	15.4%	–
CN(C)CC=CC(=O)Nc1cc2c(Nc3ccc(F)c(Cl)c3)ncnc2cc1O[C@H]1CCOC1	5.38%	–
Cc1cn2cc(C(=O)N(C)CCO)cc(N[C@@H]3CCOc4cccc(C)c43)c2n1	11.9%	–
Cc1ccc(CN2CCNCC2)cc1NC(=O)CNc1ccc(F)c(F)c1	18.1%	–
NC1(Cc2ccc(Cl)cc2)CCN(c2ncnc3[nH]ccc23)CC1	5.24%	–
O=C1CCC[C@@H]2[C@H]3CCC[N+]4([O-])CCC[C@@H](CN12)[C@@H]34 (stereo partly drawn)	-2.54%	–

SMILES	activity change, negative = inhibition	Potency
COc1cc2c(Oc3ccc4[nH]c(C)cc4c3F)ncnc2cc1OCCCN1CCCC1	9.35%	–
COc1cc(C(C)C)c2c(c1)S(=O)(=O)N(COc1cc(=O)n3cccc(OCCN4CCCCC4)c3n1)C2=O	–	inactive
COc1c(N2C[C@@H]3CCCN[C@H]3C2)c(F)cc2c(=O)c(C(=O)O)cn(C3CC3)c12	–	30.4 µM (active)
CN1CCN(c2ccc3nc(-c4c(N)c5c(F)cccc5[nH]c4=O)[nH]c3c2)CC1	12.2%	–
CCCNC(=O)Nc1ccc(Oc2ncnc3cc(OC)c(OC)cc23)cc1Cl	0.486%	–
COc1ccc2c(c1)CC[C@@H](CN(C)CC(=O)O)[C@H]2c1ccccc1	-14.6%	–
Cc1cc(Nc2cc(N3CCN(C)CC3)nc(C=Cc3ccccc3)n2)n[nH]1	4.43% [at 104 µM]	–
C[C@@H]1CN(CC(=O)Nc2ccc3c(c2)Cc2cccc(-c4cc(=O)cc(N5CCOCC5)o4)c2S3)C[C@H](C)O1	2.7%	–
Cn1cc(-c2[nH]c3cc(NC(=O)[C@H](N)C4CCCCC4)cc4c3c2C=NNC4=O)cn1	-1.08%	–
CCCCOc1c(C(=O)c2c(F)cc(C)cc2F)cnc2n[nH]cc12	14.4%	–
COc1cc(-c2nn(C3CCC(N4CCN(C(C)=O)CC4)CC3)c3ncnc(N)c23)ccc1NC(=O)c1cc2ccccc2n1C (stereo not drawn)	4.9%	–
N#CCNC(=O)c1ccc(-c2ccnc(Nc3ccc(N4CCOCC4)cc3)n2)cc1	-8.44%	–
CCCn1c(=O)c2[nH]c(-c3cnn(Cc4cccc(C(F)(F)F)c4)c3)nc2n(CC)c1=O	5.33%	–
COc1cc2c(Nc3ccc(NC(=O)c4ccccc4)cc3)ncnc2cc1OCCCN1CCOCC1	–	inactive
CS(=O)(=O)c1ccc(-c2cnc(N)c(C(=O)Nc3ccccc3)n2)cc1	762%	–
CNc1nccc(-c2cccnc2Oc2cc(C(=O)Nc3cccc(C(F)(F)F)c3)ccc2C)n1	18%	–
